Data taken from PubChem BioAssay AID1851 (National Center for Advancing Translational Sciences (NCATS), 2009).
Several values for one entry are separate records, joined by “and”; a condition that tells them apart may be missing. Equal entries are not always repeated. In all, about 16,000 compounds went through this assay and about 5,700 (36%) were called active. Roughly 24% stayed inconclusive and do not appear here. The call rests on the fitted dose curve; in most records, active means well fitted curve in the direction sought with a large enough effect; inconclusive means small, poorly fitted or top-dose-only effect, or effect the other way; inactive means no such curve, though single readings can be large or run the other way. The list shows a part of the results.

These compounds were tested against Cytochrome P450 1A2 (Homo sapiens) (UniProt P05177) (assay: Cytochrome panel assay with activity outcomes). Conditions: recombinant CYP, pro-luciferin dealkylation, luminescence, p450-cyp1a2; series mostly up to 57.1 µM.
On the % scale 0 is the no-effect control and ±100 the full control effect.

Chain of Cytochrome P450 1A2 (Homo sapiens) (P05177 whole entry, looked up): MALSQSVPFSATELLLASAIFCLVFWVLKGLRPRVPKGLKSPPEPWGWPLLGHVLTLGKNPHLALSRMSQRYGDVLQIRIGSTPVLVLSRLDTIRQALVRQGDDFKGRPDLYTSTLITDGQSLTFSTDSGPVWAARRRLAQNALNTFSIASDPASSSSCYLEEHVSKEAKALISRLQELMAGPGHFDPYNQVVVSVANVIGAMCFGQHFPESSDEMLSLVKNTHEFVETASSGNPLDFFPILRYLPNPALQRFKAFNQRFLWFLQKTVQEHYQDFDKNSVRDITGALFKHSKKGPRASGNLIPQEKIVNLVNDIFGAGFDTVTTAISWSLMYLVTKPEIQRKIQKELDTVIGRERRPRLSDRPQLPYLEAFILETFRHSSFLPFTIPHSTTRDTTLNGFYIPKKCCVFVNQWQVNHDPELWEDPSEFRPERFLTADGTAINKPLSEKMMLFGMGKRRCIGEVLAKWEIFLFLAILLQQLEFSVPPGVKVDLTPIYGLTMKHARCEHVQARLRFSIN

AC50, inactive:
CN(C)CCCO[C@H]1[C@@H]2OC(C)(C)O[C@@H]2O[C@@H]1[C@H](O)CO, Cc1ccc(Cl)cc1N1CCN(S(=O)(=O)c2ccc3c(c2)OCCO3)CC1, COc1cc(CN2CCN(C(=O)CC(C)C)CC2)cc(OC)c1OC, COc1ccc(NC2=NC(=S)N(c3ccc(C)cc3)C23CCCCC3)cc1, Cc1c(C(=O)Nc2ccc(OCc3ccccc3)cc2)cccc1[N+](=O)[O-], Cc1ccc(-c2nnn(CC(=O)N(c3ccccc3)C(C(=O)NCC3CCCO3)c3ccc(Cl)cc3)n2)cc1 (stereo not given), O=C(Nc1ncn[nH]1)c1ccc([N+](=O)[O-])cc1[N+](=O)[O-], CCn1cc(C(=O)N/N=C(/C)c2ccc(F)cc2)c(=O)c2cc(F)c(N3CCCC3)cc21, O=C(Nc1ccccc1N1CCN(C(=O)c2ccccc2)CC1)c1cc(Br)ccc1Cl, Cc1ccc(C(c2nnnn2C2CCCC2)N2CCN3CCCC3C2)cc1 (stereo not given), Oc1ccc([C@@H]2CNCCc3c2cc(O)c(O)c3Cl)cc1, CCCCNC(=O)NC1C(NC(=O)NCCCC)N(C)C(=O)N1C (stereo not given), O=C(c1cnccn1)N1CCC2(CC1)CN(c1ccccn1)C2, O=C(c1ccco1)N1CCC[C@@]2(CCN(Cc3ccccc3)C2)C1, COC(=O)N1CCC2(CCN(C(=O)Nc3ccccc3)CC2)CC1, Cc1cc(F)ccc1S(=O)(=O)Nc1ccccc1C(=O)Nc1ccccc1N1CCOCC1, CCC1Oc2ccccc2N(CC(=O)NCCCN2CCCCC2C)C1=O (stereo not given), CCN(CC)C(=O)N1CCN(C)CC1, O=C(Oc1ccccc1)N1CCC2(CC1)CN(c1ccncc1)C2, Cc1cc(C)nc(NN2C(=O)/C(=C/c3ccccc3)SC2=S)n1, N[C@@H](Cc1ccc(O)c(O)c1)C(=O)O, Cc1cc(=O)oc(C)c1C(=O)N1CCCCC1, C[N+](C)(C)CCCCCCCCCC[N+](C)(C)C, COc1ccc(-n2c(C)nn(C)c2=O)cc1, CS(=O)(=O)N1CCC2(CCN(Cc3nccs3)CC2)CC1, Cc1ccc(C(=O)CNc2nc3c(c(=O)[nH]c(=O)n3C)n2Cc2ccccc2)cc1

AC50, active:
CC(=O)c1cc(C)ccc1OC(=O)CCN1C(=O)C2C3c4ccccc4C(c4ccccc43)C2C1=O (stereo not given) 15.8 µM, O=C(c1ccccc1)N1CCSC1=S 14.1 µM, Nc1c2c(nc3ccccc13)CCCC2 3.16 µM and 794 nM and 501 nM, CCOC(=O)c1cc2c(=O)n3ccccc3nc2n(CCCOC)c1=NC(C)=O 12.6 µM, N#C/C(=C\Nc1ccccn1)C(=O)C1CC1 1.26 µM, O=C(CSc1nc2ccccc2c2ccccc12)c1ccccc1 0.251 µM, COc1ccc(CNc2ncnc3ccc(-c4cccc(C#N)c4)cc23)c(OC)c1 3.16 µM, c1cncc(-c2cncnc2NCc2cccs2)c1 0.316 µM, COc1ccc2[nH]cc(CCNc3ccnc(-c4ccc(C(=O)N(C)C)cc4)n3)c2c1 12.6 µM, Oc1cccc(-c2nc3c4c(ncn3n2)-c2ccccc2CC42CCCC2)c1 10 µM, Cc1cc2nnc(SCCCCN3C(=O)c4ccccc4C3=O)n2c2ccccc12 15.8 µM, COc1ccc(C2=CSC(/N=C/c3ccc(F)cc3)=NN2)cc1 2.82 µM, CNC(=O)C(=O)NCCc1ccc(Cl)cc1 7.08 µM, COc1ccccc1NC(=O)c1sc2ncn(Cc3ccccc3C)c(=O)c2c1C 3.16 µM, Cc1cccc(-c2n[nH]c([N+](=O)[O-])n2)c1 14.1 µM, O=c1c2c(-c3cccs3)csc2ncn1-c1ccc(Br)cc1 0.794 µM, Nc1cc(-c2ccncc2)c[nH]c1=O 15.8 µM, CN1CCN(c2nc3cc(C(F)(F)F)ccc3n3cccc23)CC1 200 nM and 39.8 nM, COc1ccc(C=Nc2c(O)ccc3ccccc23)cc1OC 0.251 µM, CC(C)CC1CC(=O)OC1(C)C(=O)CSc1nc2ccccc2s1 (stereo not given) 7.08 µM, CCn1c(C)c(/C=N/Nc2nc3ccccc3s2)c2ccccc21 2.51 µM, CCCCOc1ccc(CC(=O)NO)cc1 1.58 µM, O=C(CNc1cccc(Cl)c1)c1ccc(Cl)cc1 3.16 µM, CS(=O)(=O)Nc1cccc(-c2cc(NCc3ccccc3)ncn2)c1 12.6 µM, Brc1ccc(/C=C/C=N/Nc2nc3ccccc3s2)cc1 2.24 µM, C=CCSc1nc(C)cc(/C=C\c2ccccc2)c1C#N 2.51 µM, Cn1c(=O)cnc2cnc(Oc3ccccc3)nc21 10 µM, CNc1ncnc2ccc(-c3ccccc3CN(C)C)cc12 3.16 µM, c1cnc(N2CCN(Cc3ccc4c(c3)OCO4)CC2)nc1 6.31 µM and 3.16 µM and 2 µM, COc1ccc(-c2cc(C(F)(F)F)n3nc(C(=O)NCc4ccco4)c(Cl)c3n2)cc1 3.55 µM, CC1CCCC(C)N1C(=O)c1cc(-c2ccc(Cl)c(Cl)c2)on1 (stereo not given) 5.01 µM

activity, negative = inhibition, inactive:
CCOC(=O)N/N=C1/C[C@@H](O)[C@@H](O)[C@@H]2[C@@H]3C(=O)N(c4cccc(Oc5ccccc5)c4)C(=O)[C@H]3CC[C@H]12 -3.4% [at 11.4 µM], O=C(O)[C@@H]1Cc2c([nH]c3ccccc23)[C@@H](CCCCO)N1 -9.61% [at 2.29 µM], NC(=O)N1c2ccccc2C=Cc2ccccc21 -6.61% [at 25.6 µM], CCc1ncc(CO)n1Cc1cccc2ccccc12 -6.53% [at 11.4 µM], CN(C)CC/C=C1\c2ccccc2CSc2ccccc21 -6.68% [at 25.6 µM], O=C(O)c1cccc(OCCO)c1 -14.7% [at 11.4 µM], CC(C)=NOC[C@@H](O)COCc1ccco1 4.83% [at 11.4 µM], COc1ccc2[nH]c3cc4c(=O)c5cc(OC)ccc5[nH]c4cc3c(=O)c2c1 -6.02% [at 2.29 µM]
